In PubChem BioAssay AID588334 (Broad Institute, 2011) one finds activation data, which are given here for 98 molecules.

The campaign covered roughly 300,000 compounds. About 2,300 (0.77%) were called active. Only a selection was taken, and actives are over-represented in it overall. A number with no mark means an inactive call.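 How the source made its calls: active means mean activation of at least 80% with every replicate also reaching 80%; inconclusive means mean reaches 80% but some replicate falls short; inactive means the rest.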

The assay in a line: MITF-driven TRPM1 luciferase induction in melanoma cells – cell-based, SK-MEL-5, single point, primary screen (AID 588334).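 Further: 0% = neutral control wells and 100% = parthenolide positive control wells.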 The note with it: SK-MEL-5 TRPM1-promoter luciferase, 24 h; at 12.5 µM; active compounds read high; % of positive control, neutral wells = 0.
On to `O=C(Nc1cccc(F)c1)NC1CCCCCCC1`, for which the activation is 119% (active).

Regarding `O=C(c1ccc(F)cc1)N1CCCC(c2nc(-c3cccs3)no2)C1` (stereo not drawn), the activation was -6.36%.

As for `COc1ccc(CNCCCNCc2ccc(OC)c(OC)c2)cc1OC`, the activation is 7.54%.

Regarding `Cc1cccc(N2O[C@H]3C=CC2CCCC3)n1`, the activation is 63.6%.

With `Cc1c(NS(=O)(=O)c2cccc(C(=O)Nc3ccc(SC(F)F)cc3)c2)c(=O)n(-c2ccccc2)n1C`, the activation was -11%.

As to `COc1ccc(C2=Nn3c(nnc3-c3ccccc3OC)SC2)cc1OC1CCCC1`, the activation is -62.2%.

In the case of `COc1cccc(CC(=NO)c2cccc(OC)c2)c1`, the activation was 1.7%.

As for `Cc1ccc(OCc2cc(C(=O)N(C)CCn3ccnc3C)no2)cc1C`, the activation is 11%.

With `COc1ccc(C(=O)Nc2cc(S(=O)(=O)N3CCCC3)ccc2Cl)cc1`, the activation was 5.82%.

Regarding `CCCCNC1(C#N)CCN(Cc2ccccc2)CC1`, the activation was 0.419%.

With `O=C1NC[C@@H](c2ccccc2)OC(=O)[C@H](Cc2ccc(F)cc2)CC/C=C/C[C@H]1CC(=O)N(CCO)Cc1ccccc1`, the activation was -2.43%.

As for `O=CN1CCN(C(=O)c2ccc(Br)o2)CC1`, the activation is -12.5%.

On to `CCCCc1ccc(NC(=S)N2CCCC(CO)C2)cc1` (stereo not drawn), for which the activation is 105% (active).

As for `O=C1CC(c2ccccc2)=NN1c1ccc([N+](=O)[O-])cc1`, the activation was 29.1%.

For the molecule `COc1ccc(Nc2ccc3ccccc3c2)cc1`, the activation was 101% (active).

Regarding `Cc1ccccc1Nc1nc(-c2cccnc2)cs1`, the activation was 97.6% (active).

Regarding `CCC1([N+](=O)[O-])COC(c2ccc(C)cc2)OC1` (stereo not drawn), the activation was 1.68%.

As for `Cc1cccc(C=CC(=O)c2ccc(Cl)cc2)c1`, the activation is 35.1%.

As for `O=C(O)c1ccc(Cn2cnc3c(=S)nc[nH]c32)cc1`, the activation was 6.13%.

Turning to `CC(C)c1ccc(/C=C/C(=O)NCCCN2CCOCC2)cc1`, the activation is 4.51%.

Regarding `CC(=O)c1ccc(NC(=O)CSc2nc3ccccc3c(=O)n2CCCN2CCOCC2)cc1`, the activation was 14.6%.

For `COc1ccccc1OCCCC(=O)Nc1ccc2c(c1)OCCO2`, the activation is 24.7%.

Turning to `COc1ccc(CNC(=O)C[C@H]2C[C@H](C(=O)N3CCOCC3)[C@@]3(CCC4CCCC4)c4[nH]c5ccc(Cl)cc5c4CCN3C2=O)cc1OC`, the activation is -70.8%.

Consider `O=C(OCc1ccccc1F)c1ccc2c(c1)OCCO2`, for which the activation was 126% (active).

`COC(=O)Cc1c(C)c2ccc(OCC(=O)NCc3ccc4c(c3)OCO4)cc2oc1=O`: the activation is -3.93%.

On to `Cc1ccc(NC(=O)C2CCC(C(C)(C)C)CC2)cc1S(=O)(=O)N1CCOCC1` (stereo not drawn), for which the activation was -5.55%.

Take `CC(C(=O)N1CCc2ccccc21)N(C)CC(=O)Nc1ccc(F)cc1` (stereo not drawn): the activation was 13.5%.

`COc1cccc(NC(=O)c2ccccc2SC)c1`: the activation was 6.57%.

Regarding `COc1ccc(CNC(=O)COC(=O)C2=Cc3ccccc3OC2)cc1`, the activation was -1.47%.

Consider `CSc1ncnc2c1ncn2CC(=O)C1CCC2C3CCC4=CC(=O)CCC4(C)C3CCC12C` (stereo not drawn), for which the activation was -44.7%.

Regarding `Cc1ccc(-c2csc(NC3OC(=O)c4ccccc43)n2)cc1` (stereo not drawn), the activation was -32.1%.

With `COc1ccc(-c2noc(-c3cccc(OC)c3OC)n2)cc1OC`, the activation was 88.3% (active).

As to `O=C(NC1CCCCC1)c1ccc(-c2ccc(Cl)cc2)o1`, the activation is 111% (active).

With `Cc1ccc(CSc2nnc(-c3cnccn3)n2C)cc1`, the activation was 12.1%.

Regarding `Cc1occc1C(=O)Nc1nnc(C2CCCCC2)s1`, the activation was 91.3% (active).

On to `C/C(=N\Nc1ccc(Cl)nn1)c1ccccc1O`, for which the activation was -45.2%.

`Cc1nc2cc(NC(=O)Nc3cccc(F)c3)ccc2n1C`: the activation is 12.9%.

`CCCCn1nc(C(=O)N2CCc3ccccc32)c2ccccc2c1=O`: the activation was -15.9%.

For `c1ccc(-c2nnc(SCc3nc4ccccc4[nH]3)o2)cc1`, the activation is -11.4%.

Turning to `COc1cc(/C=C/CNC[C@H]2O[C@@H](n3cnc(C(N)=O)n3)[C@H](O)[C@@H]2O)ccc1O`, the activation is -8.98%.

Turning to `O=C(CSc1nnc(-c2ccco2)n1-c1ccccc1)NCCc1ccccc1`, the activation was -10.2%.

For `Cc1nc2ccc(NC(=O)C(F)(F)F)cc2o1`, the activation was -1.51%.

As to `O=C(/C=C/c1ccc(Cl)cc1)Nc1ccc(S(=O)(=O)Nc2ncccn2)cc1`, the activation is -11.3%.

As to `CC(=O)c1sc(N/N=C/c2ccc(C(C)C)cc2)nc1C`, the activation is 94.8% (active).

For `Oc1cccc(/C=N/Nc2ccc(Cl)nn2)c1O`, the activation is -6.43%.

`CS(=O)(=O)N1CCN(C(=O)Cc2ccccc2)CC1`: the activation was -6.87%.

On to `COc1ccc2c(c1)CCc1c(C(=O)N3CCc4ccccc4C3)noc1-2`, for which the activation was 18.4%.

Take `O=[N+]([O-])c1ccc(COc2ccccc2CN2CCOCC2)cc1`: the activation is -8.16%.

In the case of `CC(=O)Nc1ccc(NC(=O)COC(=O)C2CCC(C(C)(C)C)CC2)cc1` (stereo not drawn), the activation was -0.038%.

In the case of `Cc1cc(NC(=O)C(C)SCC(=O)Nc2cccc(S(=O)(=O)N3CCCCCC3)c2)no1` (stereo not drawn), the activation was -15.9%.

In the case of `FC(F)(F)c1cccc(N/N=C/c2ccccc2)c1`, the activation was 88.5% (active).

`Brc1ccccc1/C=N/Nc1nc2ccccc2o1`: the activation is 81.1% (active).

On to `Cc1ccc(S(=O)(=O)N2CCN(C(=O)CN3C(=O)NC(C)(c4ccc(Cl)cc4)C3=O)CC2)c(C)c1` (stereo not drawn), for which the activation was 3.72%.

On to `C=CCn1c(SCc2c(C)noc2C)nc2sc3c(c2c1=O)CCC(C)C3` (stereo not drawn), for which the activation was -11.8%.

Take `CCCN1CCN(C(=O)Cn2ncc3ccccc32)CC1`: the activation is -0.935%.

`C=CC(COCc1ccccc1)N(CC(=O)OC)S(=O)(=O)c1cc(Br)ccc1OC` (stereo not drawn): the activation is -10.3%.

Turning to `Nc1cc(=O)n(Cc2ccccc2)c(=O)n1Cc1ccccc1`, the activation is -2.74%.

For the molecule `CSc1ccccc1OCc1cc(C(=O)N2C[C@H]3CC[C@H]2C3)no1`, the activation is 91.7% (active).

For `COc1ccc(CNCCCn2cnc3c(OCc4ccccc4)ncnc32)cc1`, the activation was 7.28%.

For the molecule `O=C1CC(c2ccccc2)C(=O)N2C(=O)CC(c3ccccc3)C(=O)N12` (stereo not drawn), the activation was 1.12%.

`NC(=O)c1ccc(N2CCCC2)nc1`: the activation is -7.45%.

For `O=C(Nc1ccc2ccccc2c1[N+](=O)[O-])c1ccccc1`, the activation is 37.5%.

In the case of `O=[N+]([O-])c1ccc(NS(=O)(=O)c2ccccc2)c(Cl)c1`, the activation is -5.26%.

`Cc1c(C(N)=O)sc2ncn(CCOc3ccccc3)c(=O)c12`: the activation is 17.3%.

Regarding `O=C(Nc1cccc(S(=O)(=O)N2CCCCC2)c1)c1cncc(Br)c1`, the activation is -5.18%.

Turning to `CC(C)CNC(=S)NC(=O)c1ccc(Cl)cc1`, the activation is 112% (active).

On to `Cc1ccccc1OCC(=O)Nc1ccc2c(c1)ncn2C`, for which the activation is 152% (active).

Turning to `CCc1ccc(NC(=O)Cn2nnc(C(=O)NCc3ccc4c(c3)OCO4)c2N)cc1`, the activation is -0.586%.

`CCOc1ccc(C(=O)Nc2cccc(SC)c2)cc1`: the activation is 84.3% (active).

As to `O=C1OCC2=C1C(c1ccc(Cl)cc1)c1cc3c(cc1O2)OCO3` (stereo not drawn), the activation was 3.92%.

With `O=C(Nc1ccc(Cl)cn1)c1ccc2c(c1)OCCO2`, the activation was 5.88%.

As to `COc1ccc2sc(-c3ccc(N(C)C)cc3)c(C#CCO)c2c1`, the activation was 51.4%.

On to `CC(C)Cc1cc(C(=O)Nc2cc(Br)ccc2O)no1`, for which the activation was 42.2%.

As to `CCOc1ccc(/C=C(/C#N)c2nnc(N3CCOCC3)n2-c2ccccc2)cc1OC`, the activation was -2.3%.

For `C[C@H](CO)N1C[C@H](C)[C@H](CN(C)CC2CC2)Oc2ccc(NC(=O)CCN3CCOCC3)cc2C1=O`, the activation is 4.29%.

In the case of `CC(C)(C)OC(=O)C[C@@H]1C/C=C\C[C@@H](CC(=O)N(CCO)Cc2ccccc2)C(=O)N[C@H](Cc2ccccc2)COC1=O`, the activation is 8.13%.

On to `Cc1cc(/C=C2\SC(=O)N(C)C2=O)c(C)n1-c1cccc(C(=O)O)c1`, for which the activation is 3.12%.

With `Cc1ccc(NC(=O)c2oc(=O)c3ccccc3c2-c2ccccc2)c(C)c1`, the activation was -8.24%.

Regarding `COc1ccc2sc(-c3ccc(N(C)C)cc3)c(-c3ccc4cc[nH]c4c3)c2c1`, the activation is 102% (active).

With `O=C(c1cccc(S(=O)(=O)N2CCCCCC2)c1)N1CCN(Cc2ccccc2)CC1`, the activation was 4.94%.

For `COc1ccccc1C(=O)Nc1ccc(C)c(S(=O)(=O)N2CCCCC2)c1`, the activation was -6.44%.

In the case of `CCN(CC)c1ccc(C(=O)OCC(=O)c2ccco2)cc1`, the activation is 83.2% (active).

With `COc1cc(/C=C/c2ccc(/C=C/c3cc(OC)c(OC)c(OC)c3)cc2)cc(OC)c1OC`, the activation was -15.7%.

For `COc1cc(C(=O)CCc2ccc3c(c2)OCO3)cc(OC)c1OC`, the activation was -4.27%.

For the molecule `CN(CCc1ccccc1)C(=O)c1cccc(NC(=O)Cc2cccc(NC(=O)C3CCCN(C(=O)C4CCC4)C3)c2)c1` (stereo not drawn), the activation is -9.62%.

Regarding `Cc1ccc(C(=O)NCCNS(=O)(=O)c2ccccc2)cc1`, the activation was 0.954%.

Consider `CSCCC(NC(=O)COc1ccccc1)C(=O)N1CCN(c2cccc(C(F)(F)F)c2)CC1` (stereo not drawn), for which the activation is 8.6%.

In the case of `NC(=O)C1CCN(C(=O)c2cc(S(=O)(=O)N3CCN(c4ccccc4)CC3)ccc2Cl)CC1`, the activation was -3.4%.

Turning to `C/C(=N\Nc1ccccc1)c1cccs1`, the activation was -5.68%.

Turning to `Cc1ccc(NN=C2C(=O)OC(C)(C)OC2=O)c(C)c1`, the activation was 120% (active).

On to `CC(C)N(C(=O)[C@H]1C[C@H](CC(=O)NCCC2=CCCCC2)C(=O)N2CCc3c([nH]c4cc(CCC(=O)N(C)C)ccc34)[C@]12C)C(C)C`, for which the activation was 10.3%.

Consider `Cc1ccc2cc(/C=N/Nc3ccc(C(=O)O)cc3)c(Cl)nc2c1`, for which the activation was 99.2% (active).

`COC(=O)CCC(=O)N1CCCC(CO)(Cc2ccccc2)C1` (stereo not drawn): the activation was 94.6% (active).

Consider `COc1ccc(-c2ccc3c(c2)[C@@H]2C[C@H](N(C)S(=O)(=O)c4ccccc4)[C@H]([C@H](C)O)C(=O)N2CC3)cc1`, for which the activation is -7.92%.

Regarding `O=[N+]([O-])c1cccc(C2=NCCS2)c1`, the activation is -11.6%.

Turning to `COC1=NC2=NCCN2C(OC)=N1`, the activation was 4.31%.

On to `CCCOC(=O)c1[nH]c2c(c1C)C(=O)CC(c1cccs1)C2` (stereo not drawn), for which the activation was -44.3%.

Turning to `Oc1ccc(-c2nc3ccccc3nc2-c2ccc(O)cc2O)c(O)c1`, the activation is -29.5%.
